Compound activity (PubChem)
An excerpt weighted towards active compounds, which were near 22% of everything screened.
CYP2C9 inhib = blocks human cytochrome P450 2C9; inhibition, % at 5 µM; hit rate 20% among 96,000; P11712; AID 777; CYP2C9 Supersomes, luciferin-H conversion, luminescence;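 active means blocking of liver enzyme CYP2C9 beyond about 50% at 5 µM, limit read from the data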
Target sequence (P11712 whole entry, looked up): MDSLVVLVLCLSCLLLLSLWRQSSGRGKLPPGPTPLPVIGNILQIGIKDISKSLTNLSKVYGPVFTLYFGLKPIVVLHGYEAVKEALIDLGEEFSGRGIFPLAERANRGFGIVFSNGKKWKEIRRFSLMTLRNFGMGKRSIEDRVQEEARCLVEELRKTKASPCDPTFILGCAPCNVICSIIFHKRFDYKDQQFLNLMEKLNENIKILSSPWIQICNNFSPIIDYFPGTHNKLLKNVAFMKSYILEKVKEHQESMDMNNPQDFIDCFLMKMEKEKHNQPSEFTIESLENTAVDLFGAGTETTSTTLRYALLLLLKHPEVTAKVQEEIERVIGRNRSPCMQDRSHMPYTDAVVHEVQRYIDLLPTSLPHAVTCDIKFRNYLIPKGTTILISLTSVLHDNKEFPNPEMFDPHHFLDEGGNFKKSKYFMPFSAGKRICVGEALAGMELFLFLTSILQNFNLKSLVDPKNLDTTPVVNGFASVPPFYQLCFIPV
CYP2C19 activ = activators of human cytochrome P450 2C19; activation factor at 5 µM; recombinant CYP2C19, luciferin-H EGE luminescence; active compounds read high; 0 = fully inhibited enzyme, 1 = untreated enzyme; P33261; 96,000 tested, under 10 active;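 active means activation factor of at least 2 at 5 µM in the primary screen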;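 further: 0 = wells with 2.5 mM tranylcypromine and 1 = vehicle-only wells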
CYP2C19 inhib = inhibitors of human CYP2C19 | AID 778 | inhibition, % at 5 µM | P33261 | hit rate 21% among 96,000 | CYP2C19 Supersomes, luciferin-H EGE luminescence, 30 min;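 active means CYP2C19 inhibition above a set limit at 5 µM in the primary screen, cut at about 50% in these data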;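 further: plate controls were negative control wells for no effect and 2.5 mM tranylcypromine positive control for full effect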
CYP2C9 activ = CYP2C9 (human) activation | P11712 | hit rate 1.4% among 96,000 | recombinant CYP2C9, luciferin-H conversion, luminescence; active compounds read high; factor 1 = untreated enzyme, 0 = blocked | activation factor at 5 µM | AID 1024;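 active means activation factor of 2 or more for CYP2C9 at a 5 µM dose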;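 further: 0 = sulfaphenazole-blocked wells and 1 = vehicle-only wells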
Measles CPE = protection of cells from measles virus. AID 841. protection (pct of control), % at 4 µM. Measles virus-infected cells, CPE protection, absorbance. hit rate 1.5% among 140,000; in the data active means protection mostly above about 24%, no sharp cut-off; inactive means mostly below about 26%
Numbers without * were called inactive; . = no result shown.

SMILES | CYP2C9 inhib | CYP2C19 activ | CYP2C19 inhib | CYP2C9 activ | Measles CPE
Cc1ccc(NC(=O)c2ccc(OC(F)F)cc2)cc1S(=O)(=O)N(C)C | . | . | . | . | 7
CC(C)CC(=O)Nc1ccc(C(=O)COc2ccc(-c3nnco3)cc2)cc1 | 93* | 0.3 | 72* | 0.1 | 4
Cc1ccc(C)c(NC(=O)CSc2nnc(C)c(=O)n2N)c1 | . | . | . | . | 9
COc1ccc(-c2c(C#N)c(N)nc3c2CCCCCC3)cc1OC | 3 | 1 | -2 | 1 | 42*
CCOc1ccc(NC(=O)C(=O)N/N=C\c2ccc(CNS(=O)(=O)c3ccccc3)o2)cc1 | . | . | . | . | 6
O=C(Nc1cccnc1)c1cccs1 | -8 | 1 | 4 | 1.1 | 8
CC1CCCN(S(=O)(=O)c2ccc(NC(=O)CCN3C(=O)c4ccccc4C3=O)cc2)C1 (configuration not stated) | 45 | 1 | 4 | 0.5 | 27
Clc1ccc(-c2nnc(CSc3nnc(-c4cccs4)o3)o2)cc1 | 13 | 0.9 | 6 | 0.9 | 4
Cn1ccnc1C(O)c1ccc(OCc2ccccc2)cc1 (configuration not stated) | 14 | 0.5 | 51* | 0.9 | 4
O=C(NNC(=O)C1CCCCC1)C(=O)NC1CCCCC1 | -7 | 1.1 | -15 | 1.1 | 9
O=C(Cc1ccc(-c2ccccc2)cc1)NCc1ccccc1 | . | . | . | . | 2
CN(CC(=O)O/N=C(\N)c1cccc([N+](=O)[O-])c1)S(=O)(=O)c1ccccc1 | 12 | 0.4 | 59* | 0.9 | 13
O=C(c1ccc(COc2ccccc2Cl)o1)N1CCN(c2ccccc2)CC1 | 97* | 0.1 | 92* | 0 | 6
N#Cc1c(/N=C/c2ccco2)oc(-c2ccccc2)c1-c1ccccc1 | 73* | 0.5 | 49 | 0.3 | 8
O=C(CCCN1C(=O)c2ccccc2C1=O)N1CCc2ccccc2C1 | 13 | 0.5 | 50* | 0.9 | 32
CC1(C)CC(=O)C=C(Nc2ccc(Br)cn2)C1 | -1 | 0.8 | 15 | 1 | 6
O=C(Cn1c(=O)oc2cc(S(=O)(=O)N3CCCCCC3)ccc21)NC1CCCCCCC1 | 26 | 0.8 | 15 | 0.7 | 25
O=C(Nc1ccc(F)cc1)N1CCC(c2nc3c(nnn3Cc3cccc(Cl)c3)c(=O)[nH]2)CC1 | 66* | 0.6 | 35 | 0.3 | 6
Cc1cc(C)cc(C(=O)N2CCC(C(N)=O)CC2)c1 | -81 | 1 | 0 | 1.8 | 5
Cc1ccc(C)c(C(=O)CSc2n[nH]c(-c3ccncc3)n2)c1 | 99* | 0 | 98* | 0 | 15
CCc1nc(SCC(=O)NCCc2ccccc2)n[nH]1 | -1 | 0.4 | 56* | 1 | 19
Cc1ccc(S(=O)(=O)Nc2cc3c(C(=O)Nc4ccccc4)c(C)oc3c3ccccc23)cc1 | . | . | . | . | 13
Cc1occc1-c1nnc(SCC(=O)Nc2ccc3c(c2)OCO3)n1CC1CCCO1 (configuration not stated) | 60* | 0.5 | 48 | 0.4 | 31
c1ccc(-c2noc(-c3ccc4c(c3)OCO4)n2)nc1 | 92* | 0.2 | 79* | 0.1 | 6
COC(=O)C(=Cc1ccc(OCc2ccc([N+](=O)[O-])cc2)c(OC)c1)C(=O)OC | 4 | 0.8 | 23 | 1 | 11
SMILES | CYP2C9 inhib | CYP2C19 activ | CYP2C19 inhib | CYP2C9 activ | Measles CPE
O=C(NCc1ccccc1C(F)(F)F)C12CN(Cc3ccccc3)CC1C(c1ccc([N+](=O)[O-])cc1)=NO2 (configuration not stated) | 37 | 0.6 | 44 | 0.6 | 6
Cc1ccc2c(c1)-c1cc(C)nn1C(c1ccc3c(c1)OCO3)N2 (configuration not stated) | 89* | 0 | 96* | 0.1 | 4
Cc1ccc2nc(SCCCCOc3ccccc3)[nH]c2c1 | 72* | 0.4 | 63* | 0.3 | 3
CCOC(=O)CC1=C(C(=O)OCC)C(c2cccnc2)C(C#N)=C(N)O1 (configuration not stated) | 32 | 0.4 | 56* | 0.7 | 14
COc1cccc(/C=N/n2c(SC)nnc2-c2ccccc2)c1OC | 91* | 0.1 | 91* | 0.1 | 8
Cc1onc(-c2ccccc2Cl)c1C(=O)Nc1ccccc1N1CCOCC1 | 69* | 0.4 | 61* | 0.3 | 10
CCC(=O)n1nc(-c2ccccc2)nc1N | 1 | 0.8 | 16 | 1 | 13
Cc1cc(Cl)ccc1OCC(=O)Nc1ccccc1CO | 25 | 0.4 | 58* | 0.7 | 11
N#Cc1cn(CC(=O)N2CCc3ccccc3C2)c2ccccc12 | . | . | . | . | 5
CCOc1ccc(C2Nc3ccc4ccccc4c3-c3c2c(=O)oc2ccccc32)cc1 (configuration not stated) | 84* | 0.5 | 52* | 0.2 | 1
O=C(NCCCN1CCN(c2cccc(Cl)c2)CC1)C1CCC(=O)N1Cc1ccccc1Cl (configuration not stated) | 11 | 0.9 | 13 | 0.9 | 25
FC(F)(F)c1cccc(NC(=S)NCc2ccccn2)c1 | . | . | . | . | 4
O=C(Nc1ccccc1)N1CCc2scc[n+]2-c2ccccc21 | . | . | . | . | 3
COCCN(CCOC)S(=O)(=O)c1ccc(C(=O)Nc2nnc(C)o2)cc1 | -12 | 1.2 | -18 | 1.1 | 2
COc1cccc(/C=N/NC(=O)CCCC(=O)Nc2ccc(Br)cc2)c1 | . | . | . | . | 7
COc1ccccc1C(=O)NCCn1cc(SCC(=O)Nc2cc(C)on2)c2ccccc21 | . | . | . | . | 15
Cn1c(NCc2ccco2)nc2c1c(=O)n(Cc1ccc(Cl)c(Cl)c1)c(=O)n2C | 69* | 0.4 | 60* | 0.3 | 13
N/C(=N\OC(=O)Nc1ccc(Cl)cc1)c1ncc(C(F)(F)F)cc1Cl | 16 | 0.8 | 22 | 0.8 | -2
CC(Sc1nnc(N)s1)c1ccccc1Cl (configuration not stated) | 51* | 0 | 96* | 0.5 | 31
Nc1c(S(=O)(=O)c2ccccc2)c2nc3ccccc3nc2n1CCN1CCOCC1 | . | . | . | . | 5
CCOc1ccc(NS(=O)(=O)c2ccc(N)cc2)cc1 | 70* | 0.5 | 54* | 0.3 | 5
CNC(=O)C(=O)NCCc1ccc(Cl)cc1 | 3 | 0.5 | 48 | 1 | 14
O=C(NCc1ccccc1)N(Cc1nc2ccccc2c(=O)[nH]1)C1CCCC1 | 53* | 0.6 | 43 | 0.5 | 3
CSc1ccc(S(=O)(=O)Nc2ccc3c4c(cccc24)CC3)cc1 | -45 | 0 | 98* | 1.5 | 5
CCNc1cc2oc(=O)c(CN3CCOCC3)c(C)c2cc1C | -227 | 0.8 | 22 | 3.3* | 43*
O=C(Cn1cnc2ccccc2c1=O)Nc1ccc(-c2nnc3n2CCCCC3)cc1 | 6 | 0.9 | 6 | 0.9 | 8
O=[N+]([O-])c1ccc(Sc2ccccc2)nc1 | . | . | . | . | 3
CN(CCNS(=O)(=O)c1ccc2c(c1)oc(=O)n2C)Cc1ccccc1 | -22 | 0.7 | 26 | 1.2 | 5
